# According to PubChem BioAssay AID588855 (National Center for Advancing Translational Sciences (NCATS), 2011):
# About 5,000 (1.2%) of roughly 410,000 compounds were called active. Inconclusive results (about 13%) are left out. This is one part of a sample in which actives are shown more often than they occur. The call rests on the fitted dose curve; in most records, active means well fitted inhibition curve with a large enough effect; inconclusive means small, poorly fitted or top-dose-only effect; inactive means no such curve, though single readings can be large or run the other way.
# Test: qHTS for Inhibitors of TGF-b; further: nearly all actives have a fitted effect of over 65% in size
# Conditions: HepG2 CAGA-GFP TGF-b/SMAD3 reporter, GFP fluorescence, 18 h, TGF-beta stimulated, 500 pg/mL final; series mostly up to 46.1 µM; activity, negative = inhibition: at the top concentration
# Outline: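 HEPG2 CAGA-GFP reporter cells (1000/well, DMEM with 1% FBS) received compounds, then recombinant TGF-beta at 500 pg/mL final for 18 hours at 37 degrees C. Per-cell GFP summed per well was normalised to unstimulated and stimulated DMSO controls before curve fitting.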
# On the % scale 0 is the no-effect control and ±100 the full control effect; potency means the concentration at half of the fitted maximal effect.
Structure (SMILES),"activity, negative = inhibition",Potency
CN(CC(=O)Nc1ccccc1C(F)(F)F)C(=O)Cc1ccccc1F,-1.45% (inactive),
O=C(NC1CCN(Cc2ccccc2)CC1)c1ccc(Cn2c(=O)c3ccccc3n(Cc3cccc(F)c3)c2=O)cc1,-6.31% (inactive),
Cc1ccc(Cl)cc1NC(=O)CSc1nc2ccccc2nc1Cc1ccccc1,-4.85% (inactive),
COc1ccc(C(=O)NCCNc2ccc([N+](=O)[O-])cn2)cc1,1.81% (inactive),
Cc1cccc(NC(=O)Cn2cc(S(=O)(=O)Cc3ccccc3Cl)c3ccccc32)c1,0% (inactive),
Cc1cccc(-c2nnc(SC(C)C(=O)Nc3ccccc3)n2C)c1 (stereo not given),-24.7% (inactive),
COc1ccc(C(=O)Nc2ccc(-n3nncc3-c3ccccc3)cc2)cc1OC,13.3% (inactive),
CN1CCN(C2(CNC(=O)COc3ccc(C(C)(C)C)cc3)CCCCC2)CC1,-29.2% (inactive),
Cc1cc(Br)ccc1NC(=O)Cn1cnc2sc(C)c(S(=O)(=O)N3CCN(C)CC3)c2c1=O,5.55% (inactive),
CCOc1ccc(S(=O)(=O)c2cn(Cc3ccccc3)c3ccc(OCC)cc3c2=O)cc1,-14.2% (inactive),
COc1cc(NC(=O)c2[nH]cnc2C(N)=O)cc(C(=O)Nc2cccc(C(F)(F)F)c2)c1,,4.47 µM (active)
O=C(Nc1nc2ccc(F)cc2s1)c1nc(SCc2ccccc2F)ncc1Cl,-1.74% (inactive),
CN1C[C@@H](CO)O[C@@H](n2cnc3c(N4CCN(CCO)CC4)ncnc32)C1,27.1% (inactive),
O=C(Nc1ccccc1F)C(c1ccccc1)N1Cc2ccccc2C1=O (stereo not given),-8.24% (inactive),
CC(C)CNc1ncnc2c1nnn2C,-15.1% (inactive),
COc1ccc2c(C(=O)c3ccc(C)cc3)n(CCC(N)=O)[n+]([O-])c2c1,-22.6% (inactive),
O=C(CCl)Nc1ccc(Sc2ccc(NC(=O)CCl)cc2)cc1,,10 µM (active)
Cc1ccc(C)c(CN2C(=O)c3ccccc3S(=O)c3ccc(C(=O)N4CCOCC4)cc32)c1 (stereo not given),-28.2% (inactive),
CCOc1ccc(NC(=O)CCc2c(C)nn(-c3ccc(N4CCCC4)nn3)c2C)cc1,-14.8% (inactive),
CC(=O)c1ccc(N2CCN(C3C(=O)c4ccccc4N3C(C)=O)CC2)cc1 (stereo not given),0% (inactive),

Structure (SMILES),"activity, negative = inhibition",Potency
CCOc1ccc(CNC(=O)c2ccc3nc(CC)c(CC)nc3c2)cc1OC,15.4% (inactive),
CCOc1n[nH]c(-c2ccccc2)n1,-5.85% (inactive),
Cc1ccc(-n2nc(CO)c(C(=O)NCCc3ccccc3)n2)cc1,0% (inactive),
COc1ccc(C(CCN(Cc2ccc(OC)c(OC)c2)C(=O)CCl)c2ccccc2)cc1 (stereo not given),,14.1 µM (active)
CCOc1ccc(CNC(=O)c2ccc(CS(=O)c3ccccc3)o2)cc1 (stereo not given),-1.57% (inactive),
O=C(NNC(=O)c1ccc(-c2ccccc2)cc1)Nc1ccccc1,-0.136% (inactive),
Cc1nnsc1C(=O)N/N=C/c1cccc(C(F)(F)F)c1,6.29% (inactive),
COc1cccc2sc(N(CCCN(C)C)C(=O)CCS(=O)(=O)c3ccccc3)nc12,,1.12 µM (active)
COc1ccc(NS(=O)(=O)c2ccc(N3CCOCC3)c(NC(=O)c3ccccc3Br)c2)cc1,-32.2% (inactive),
O=[N+]([O-])c1ccccc1SNc1ccccn1,-21.9% (inactive),
Cc1ccc(C)c(S(=O)(=O)n2nc(C)c(S(=O)(=O)N3CCC(C)CC3)c2C)c1,1.69% (inactive),
Cc1ccc(-c2noc(-c3nnn(-c4cccc(C(F)(F)F)c4)c3N)n2)cc1,9.38% (inactive),
O=C(Nc1cccc(Cl)c1)c1csnn1,18.8% (inactive),
Cc1ccc(C(=O)Nc2c(C(=O)NC(C)(C)C)oc3ccccc23)cc1,-5.94% (inactive),
CCc1ccccc1N1CC(c2nc3ccccc3n2CCCCOc2ccccc2)CC1=O (stereo not given),-0.426% (inactive),
CCOc1ccc(NC(=O)c2cc(S(=O)(=O)N3CCCC3)c[nH]2)cc1,-24.4% (inactive),
Cc1cc([N+](=O)[O-])ccc1NCc1cccc([N+](=O)[O-])c1,,10 µM (active)
Cc1noc(C)c1COc1ccc(C(=O)NCCOc2ccccc2)cc1,-6.19% (inactive),
CCS(=O)(=O)N1CCc2cc(C(=O)N3CCN(c4ccccc4OC)CC3)ccc21,-25.2% (inactive),
COc1ccc(OC)c(C2C3=C(N=c4s/c(=C\c5cccc(O)c5)c(=O)n42)c2ccccc2CC3)c1 (stereo not given),,15.8 µM (active)

Structure (SMILES),"activity, negative = inhibition",Potency
Cc1ccc(Cn2c(=O)n(CCCC(=O)NCc3ccccc3Cl)c(=O)c3ccccc32)cc1,3.91% (inactive),
CCOC(=O)C1=C(c2ccccc2)Nc2ncnn2C1c1ccc(Cl)cc1 (stereo not given),9.18% (inactive),
Fc1cccc(Cc2c(-c3cccc(Cl)c3)nc3ccc(Br)cn23)c1,,14.1 µM (active)
O=C(O)C1CC=CC2CCN(C3CCCCC3)C(=O)C21 (stereo not given),-5.85% (inactive),
Cc1ccnc(NC(=O)C2CCN(S(=O)(=O)c3c(C)c(C)cc(C)c3C)CC2)c1,,11.2 µM (active)
COc1ccc(OC)c(-c2csc(-c3c(N)c(C(=O)c4ccccc4)n4ccccc34)n2)c1,9.43% (inactive),
O=C(NCCCN1CCN(c2cccc(Cl)c2)CC1)c1nnc(Cc2ccc(F)cc2Cl)o1,,10 µM (active)
O=C(CSc1cccc2cccnc12)N/N=C/c1cccnc1,,4.47 µM (active)
COc1ccccc1CNC(=O)c1ccccc1NC(=O)c1nsc2ccccc12,-0.608% (inactive),
COC(=O)c1cccc(Cn2nnc3sc4c(c3c2=O)CCC(C(C)(C)C)C4)c1 (stereo not given),2.33% (inactive),
CN(C)c1ccc(/C=C/C=C/c2ccnc3ccccc23)cc1,63% (inactive),
CNc1ccc(-c2nc(-c3ccco3)no2)cc1[N+](=O)[O-],-2.19% (inactive),
CCN(CC)c1ccc(NC(=O)Cn2nc3c(cc2=O)CCCC3)c(C)c1,0.157% (inactive),
Cc1ccc(C(C)C)c(OCCSc2nc3ccccc3n2CC(=O)O)c1,-8.84% (inactive),
CCOCCc1nn2c(=O)cc(COC(=O)CNC(=O)c3ccc(C(C)(C)C)cc3)nc2s1,-31.7% (inactive),
Cc1cccc(OCCSc2nc3ccccc3n2CC(=O)N2CCCCC2)c1C,,12.6 µM (active)
COc1ccc(NS(=O)(=O)c2ccc(N3CCOCC3)c(NC(=O)/C=C/C(=O)O)c2)cc1,5.91% (inactive),
COC(=O)c1ccc(-c2nc3cc(NC(C)=O)ccc3o2)cc1,1.43% (inactive),
O=S(=O)(c1ccccc1)N1CCc2ccccc21,-0.156% (inactive),
CS/C(=C\C(=O)c1ccco1)Nc1ccccc1Cl,-18.8% (inactive),
